In ChEMBL document CHEMBL3988442, “University of Dundee, Small-Polar-MMV Screening Library” (2021):

Experiments:
[1] = target: T1, Aspartate--tRNA(Asp/Asn) ligase (Mycobacterium tuberculosis (strain ATCC 25618 / H37Rv)) (UniProt P9WFW3); assay: Assay for Asp RNA synthetase-1 from Mycobacterium tuberculosis; format: functional; set-up: scale not given: direction of the effect not stated beside the values; conditions: 30 µM; note: in the data most compounds retested in dose-response had high values
T1 sequence (whole entry): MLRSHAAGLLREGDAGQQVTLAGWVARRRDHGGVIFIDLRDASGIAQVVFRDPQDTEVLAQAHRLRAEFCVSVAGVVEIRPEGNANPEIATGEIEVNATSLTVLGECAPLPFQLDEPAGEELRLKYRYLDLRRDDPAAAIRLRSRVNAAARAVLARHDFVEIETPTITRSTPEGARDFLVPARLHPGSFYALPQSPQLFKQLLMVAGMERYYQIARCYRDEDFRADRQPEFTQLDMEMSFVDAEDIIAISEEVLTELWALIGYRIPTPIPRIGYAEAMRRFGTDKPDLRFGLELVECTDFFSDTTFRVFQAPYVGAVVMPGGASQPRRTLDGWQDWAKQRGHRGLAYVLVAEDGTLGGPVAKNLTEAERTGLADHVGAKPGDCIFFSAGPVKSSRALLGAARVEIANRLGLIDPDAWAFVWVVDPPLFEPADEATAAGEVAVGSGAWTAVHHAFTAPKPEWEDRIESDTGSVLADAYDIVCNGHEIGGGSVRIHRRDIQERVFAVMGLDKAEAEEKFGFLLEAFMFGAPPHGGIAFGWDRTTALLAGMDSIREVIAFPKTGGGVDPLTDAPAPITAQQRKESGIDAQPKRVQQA

[2] = target: Shiga toxin 2 (Escherichia coli O157:H7) (UniProt P09385+P09386); assay: E. coli 0.157:H7 Shiga Toxin SOP - stx2 screening assay; format: functional; set-up: scale not given: direction of the effect not stated beside the values; conditions: 30 µM

Question: Which results are given for CS(=O)(=O)Cc1cccc(C(=O)NCC2Cc3ccccc3O2)c1 (stereo not drawn)?
Answer: Percent Effect [1]: 8.39%; Percent Effect [2]: -0.655%

Question: CCc1ccccc1CN1CC[C@@H](NC(=O)c2cccnc2)[C@H](O)C1 was tested. Which Percent Effect [1] did it give?
Answer: The Percent Effect was -4.34%.

Question: And the Percent Effect [2]?
Answer: Its Percent Effect is -1.07%.

Question: For Cc1cnn(CCNCc2csc(-c3cccs3)n2)c1, which Percent Effect [1] is on record?
Answer: Its Percent Effect is -6.55%.

Question: What about the Percent Effect [2] of the same compound?
Answer: Its Percent Effect is 19.3%.

Question: With Cc1cnn(CC2CCCCN2C(=O)c2ccc3[nH]nnc3c2)c1 (stereo not drawn) as the compound, how does the Percent Effect [1] read?
Answer: The Percent Effect was 0.548%.

Question: What about the Percent Effect [2] of the same compound?
Answer: The Percent Effect was 30.9%.

Question: How did the Percent Effect [1] turn out when COc1cccc(CC2CN(C3CCN(C(C)=O)CC3)CCO2)c1 (stereo not drawn) was run?
Answer: The Percent Effect was -4.28%.

Question: And the Percent Effect [2]?
Answer: The Percent Effect was -26%.

Question: What does the source list for Cc1cc(CN(C)C(=O)C2CCS(=O)(=O)C2)no1 (stereo not drawn)?
Answer: Percent Effect [1]: -3.37%; Percent Effect [2]: -1.66%

Question: Fc1ccccc1CN1C[C@@H](OCc2ccncc2)[C@H]2OCCC[C@H]21 was tested. Which Percent Effect [1] did it give?
Answer: The Percent Effect was 2.94%.

Question: What about the Percent Effect [2] of the same compound?
Answer: Its Percent Effect is -45.1%.

Question: Which Percent Effect [1] does the source give for O=C(c1cccnc1)N1CCC2(CC1)CCN(c1ccsc1)C2=O here?
Answer: The Percent Effect was 3.8%.

Question: What about the Percent Effect [2] of the same compound?
Answer: The Percent Effect was -6.67%.

Question: Which Percent Effect [1] does the source give for O=C(CNC(=O)N1CCc2c([nH]c3ccc(Cl)cc23)C1)N1CCOCC1 here?
Answer: Its Percent Effect is 3.4%.

Question: What about the Percent Effect [2] of the same compound?
Answer: Its Percent Effect is -37.6%.

Question: Which results are given for CC(C)(O)CN1CCN(C(=O)c2cccnc2O)CC1?
Answer: Percent Effect [1]: -6.95%; Percent Effect [2]: 9.08%

Question: What does the source list for CC(C)NC(=O)CS(=O)(=O)Cc1cc(Cl)c2c(c1)OCCO2?
Answer: Percent Effect [1]: -0.2%; Percent Effect [2]: -1.92%

Question: With Cc1cc(=O)n(CC(=O)Nc2ccc(C(N)=O)cc2)nc1C as the compound, how does the Percent Effect [1] read?
Answer: The Percent Effect was -0.0781%.

Question: What about the Percent Effect [2] of the same compound?
Answer: The Percent Effect was -33%.

Question: For CCN1CCCC1CN(CCN(C)C)S(=O)(=O)c1ccc(C#N)cc1 (stereo not drawn), which Percent Effect [1] is on record?
Answer: The Percent Effect was -3.16%.

Question: And the Percent Effect [2]?
Answer: The Percent Effect was -8.05%.

Question: What does the source list for Cc1nn(C)c2c(N3CCN(C(=O)NC4CCCCC4)CC3)ncnc12?
Answer: Percent Effect [1]: -5.2%; Percent Effect [2]: -44.8%

Question: Which results are given for O=C(c1ccncc1F)N1CCc2ncnc(-c3ccncc3)c2CC1?
Answer: Percent Effect [1]: 3.59%; Percent Effect [2]: -0.901%

Question: Which Percent Effect [1] does the source give for Cc1csc(N2CCN(C(=O)CCNc3ncccn3)CC2)n1 here?
Answer: The Percent Effect was 1.38%.

Question: And the Percent Effect [2]?
Answer: Its Percent Effect is 21.6%.

Question: Which results are given for Cc1cccc(COC[C@]23COC[C@H]2CN(C(=O)c2ccsc2)C3)n1?
Answer: Percent Effect [1]: 1.56%; Percent Effect [2]: 7.59%

Question: For Cc1cc(N2CCN(Cc3ccccc3)CC(O)C2)cc(C)n1 (stereo not drawn), which Percent Effect [1] is on record?
Answer: Its Percent Effect is -5.25%.

Question: And the Percent Effect [2]?
Answer: The Percent Effect was -16.3%.

Question: Which Percent Effect [1] does the source give for CCc1nc(C(=O)NCc2ccc(N3CCNC(=O)C3)c(F)c2)c[nH]1 here?
Answer: The Percent Effect was 2.49%.

Question: What about the Percent Effect [2] of the same compound?
Answer: The Percent Effect was -51.1%.
